PubChem BioAssay (NCATS)
Records with an inconclusive call do not appear. Active and inactive are the calls of the source. Calls come from the whole dose curve; as a rule, active = well fitted curve in the direction sought with a large enough effect; inconclusive = small, poorly fitted or top-dose-only effect, or another doubt; inactive = no such curve, though single readings can be large; an effect the other way counts as inactive or inconclusive. Bridge positions count the residues as written; N and C are the ends. Square brackets hold non-standard residues; d marks the D form. Peptide text beside a SMILES is read from it. * marks the point of attachment. ξ: configuration not given here. ξDab(CH2SO3H) = NC(CCNCS(=O)(=O)O)C(=O)O; Heptanoyl(6-Me) = CC(C)CCCCC(=O)*; Dab = NCC[CH](N)C(=O)O

Legend:
[1] = S16 Schwann cell PMP22 intronic element firefly luciferase assay (AID 624032); note: nearly all actives have a fitted effect of over 30% in size
Summary of the method: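 Rat S16 Schwann cells stably carrying firefly luciferase driven by a PMP22 intronic element, in 10% FBS, treated 24 h at 37 C. ONE-Glo luminescence normalized to PTC124 control and DMSO (0%); curves classed by r2, magnitude and activity.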

3D7 = test: qHTS profiling for inhibitors of Plasmodium falciparum proliferation (AID 504749); note: nearly all actives have a fitted effect of over 60% in size; settings: P. falciparum in erythrocytes, SYBR Green DNA, 72 h; series mostly up to 28.7 µM
Summary of the method: (§1)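 Readout was DNA-dye fluorescence from lysed cultures, ex 485/em 535 nm. Parasitized red cells had grown 72 h with compound; data scaled between 0.29 uM artemisinin and DMSO wells and corrected using vehicle-only plates.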

AS120 = test: as above; settings: P. falciparum in erythrocytes, SYBR Green DNA, 72 h; series mostly up to 28.7 µM
Summary of the method: as §1

ATS95 = test: as above; settings: P. falciparum in erythrocytes, SYBR Green DNA, 72 h; series mostly up to 28.7 µM
Summary of the method: as §1

CP191 = test: as above; settings: P. falciparum in erythrocytes, SYBR Green DNA, 72 h; series mostly up to 28.7 µM
Summary of the method: as §1

CP211 = test: as above; settings: P. falciparum in erythrocytes, SYBR Green DNA, 72 h; series mostly up to 28.7 µM
Summary of the method: as §1

CP247 = test: as above; settings: P. falciparum in erythrocytes, SYBR Green DNA, 72 h; series mostly up to 28.7 µM
Summary of the method: as §1

CP262 = test: as above; settings: P. falciparum in erythrocytes, SYBR Green DNA, 72 h; series mostly up to 28.7 µM
Summary of the method: as §1

CP297 = test: as above; settings: P. falciparum in erythrocytes, SYBR Green DNA, 72 h; series mostly up to 28.7 µM
Summary of the method: as §1

CP335 = test: as above; settings: P. falciparum in erythrocytes, SYBR Green DNA, 72 h; series mostly up to 28.7 µM
Summary of the method: as §1

Dd2 = test: as above; settings: P. falciparum in erythrocytes, SYBR Green DNA, 72 h; series mostly up to 28.7 µM
Summary of the method: as §1

ECU = test: as above; settings: P. falciparum in erythrocytes, SYBR Green DNA, 72 h; series mostly up to 28.7 µM
Summary of the method: as §1

GB4 = test: as above; settings: P. falciparum in erythrocytes, SYBR Green DNA, 72 h; series mostly up to 28.7 µM
Summary of the method: as §1

N140 = test: as above; settings: P. falciparum in erythrocytes, SYBR Green DNA, 72 h; series mostly up to 28.7 µM
Summary of the method: as §1

P93_24 = test: as above; settings: P. falciparum in erythrocytes, SYBR Green DNA, 72 h; series mostly up to 28.7 µM
Summary of the method: as §1

PAD = test: as above; settings: P. falciparum in erythrocytes, SYBR Green DNA, 72 h; series mostly up to 28.7 µM
Summary of the method: as §1

SC27B = test: as above; settings: P. falciparum in erythrocytes, SYBR Green DNA, 72 h; series mostly up to 28.7 µM
Summary of the method: as §1

TAB113 = test: as above; settings: P. falciparum in erythrocytes, SYBR Green DNA, 72 h; series mostly up to 28.7 µM
Summary of the method: as §1

TAB165 = test: as above; settings: P. falciparum in erythrocytes, SYBR Green DNA, 72 h; series mostly up to 28.7 µM
Summary of the method: as §1

CP250 = test: as above; settings: P. falciparum in erythrocytes, SYBR Green DNA, 72 h; series mostly up to 28.7 µM
Summary of the method: as §1

Measured: Potency

CCC(C)C1NC(=O)C(CCNCS(=O)(=O)O)NC(=O)C(NC(=O)C(CCNCS(=O)(=O)O)NC(=O)C(NC(=O)C(CCNCS(=O)(=O)O)NC(=O)CCCCC(C)C)C(C)O)CCNC(=O)C(C(C)O)NC(=O)C(CCNCS(=O)(=O)O)NC(=O)C(CCNCS(=O)(=O)O)NC(=O)C(C(C)CC)NC1=O (stereo not given) ({Heptanoyl(6-Me)}-[ξDab(CH2SO3H)]T[ξDab(CH2SO3H)][Dab][ξDab(CH2SO3H)]II[ξDab(CH2SO3H)][ξDab(CH2SO3H)]T; lactam 4-C; configuration not given here)
inactive: [1] | 3D7 | AS120 | ATS95 | CP191 | CP211 | CP247 | CP262 | CP297 | CP335 | Dd2 | ECU | GB4 | N140 | P93_24 | PAD | SC27B | TAB113 | TAB165

CC(=O)OCC1=C(C(=O)O)N2C(=O)C(NC(=O)Cc3ccccc3)C2SC1 (stereo not given)
inactive: [1] | 3D7 | AS120 | ATS95 | CP191 | CP211 | CP247 | CP250 | CP262 | CP297 | CP335 | Dd2 | ECU | GB4 | N140 | P93_24 | PAD | SC27B | TAB113 | TAB165

C=CC1=C(C(=O)O)N2C(=O)[C@@H](NC(=O)C(N=O)c3csc(N)n3)[C@H]2SC1 (stereo not given in full)
inactive: [1] | 3D7 | AS120 | ATS95 | CP191 | CP211 | CP247 | CP250 | CP262 | CP297 | CP335 | Dd2 | ECU | GB4 | N140 | P93_24 | PAD | SC27B | TAB113 | TAB165

CCC(C)C1NC(=O)C(Cc2ccc(O)cc2)NC(=O)C(N)CSSCC(C(=O)N2CCCC2C(=O)NC(CC(C)C)C(=O)NCC(N)=O)NC(=O)C(CC(N)=O)NC(=O)C(CCC(N)=O)NC1=O (stereo not given)
inactive: [1] | 3D7 | AS120 | ATS95 | CP191 | CP211 | CP250 | CP262 | CP297 | CP335 | Dd2 | ECU | GB4 | N140 | P93_24 | PAD | SC27B | TAB113 | TAB165

CCC1NC(=O)C(NC(=O)c2ncccc2O)C(C)OC(=O)C(c2ccccc2)NC(=O)C2CC(=O)CCN2C(=O)C(Cc2ccccc2)N(C)C(=O)C2CCCN2C1=O (stereo not given)
inactive: [1] | 3D7 | ATS95 | CP191 | CP211 | CP247 | CP250 | CP262 | CP297 | CP335 | SC27B | TAB113
